USP2a block – qHTS Assay for Inhibitors of Ubiquitin-specific Protease USP2a Using CHOP2 as the Reporter; Ubiquitin carboxyl-terminal hydrolase 2 (Homo sapiens), O75604; USP2 core, Ub-CHOP2 coupled fluorogenic reporter, 485/531; Potency, µM (top dose mostly 38.3 µM), most hits filed as inhibitors; hit rate 0.01% among 330,000; AID 463254, 2010
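Deubiquitinase activity read as fluorescence (485/531 nm) after Ub-CHOP2 cleavage activates the enterokinase reporter on its substrate; USP2 core 10nM, Ub-CHOP2 and substrate 25nM each, 30min compound preincubation then 60min RT; data normalized to NEM, curves fitted.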
IL1B secr inh – qHTS for Inhibitors of Inflammasome Signaling: IL-1-beta AlphaLISA Primary Screen. THP-1 LPS/ATP IL-1B secretion, AlphaLISA, 16 h; stronger effect = lower value. activity change, % at 57.5 µM. hit rate 4.7% among 360,000. AID 743279, 2014; in the data active = activity change below about -50%; inconclusive = mostly about -30% to -49%
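THP-1 cells pretreated 1 hr with compounds (up to 57.5 uM final), then stimulated with LPS (250 ng/mL final) plus ATP (1.25 mM final); secreted IL-1B measured by AlphaLISA after 16 hr, decreased signal indicating inhibition.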
ATXN viability – Viability Counterscreen for Primary qHTS for Inhibitors of ATXN expression; S2 cells (HEK-293 line with an ATXN2-luciferase reporter) viability, CellTiter-Fluor protease fluorescence, 24 h; Potency, µM (series often up to 56.7 µM), hits mostly cytotoxic; hit rate 0.49% among 400,000; AID 651635, 2014; also: nearly all actives have a fitted effect of over 40% in size
ATXN2 expr inh – Primary qHTS for Inhibitors of ATXN expression; HEK-293 ATXN2-luciferase reporter, luminescence, 24 h; Potency, µM (highest dose often 57 µM), most hits filed as inhibitors; hit rate 0.72% among 360,000; also: nearly all actives have a fitted effect of over 55% in size
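qHTS (up to 57 uM final) was run with 24 h compound exposure of reporter cells at 37 °C. Each well was multiplexed: SteadyGlo luminescence measured ATXN2-luciferase expression after a fluorogenic Gly-Phe-AFC viability readout (25 uM final).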
USP1 inh – Inhibitors of USP1/UAF1: Primary Screen; Ubiquitin carboxyl-terminal hydrolase 1 (Homo sapiens), O94782; recombinant USP1/UAF1, Ub-Rhodamine cleavage fluorescence; Potency, µM (highest dose often 57.1 µM), actives largely listed as inhibitors; hit rate 0.23% among 390,000; also: nearly all actives have a fitted effect of over 60% in size
Target sequence (O94782 whole entry, looked up): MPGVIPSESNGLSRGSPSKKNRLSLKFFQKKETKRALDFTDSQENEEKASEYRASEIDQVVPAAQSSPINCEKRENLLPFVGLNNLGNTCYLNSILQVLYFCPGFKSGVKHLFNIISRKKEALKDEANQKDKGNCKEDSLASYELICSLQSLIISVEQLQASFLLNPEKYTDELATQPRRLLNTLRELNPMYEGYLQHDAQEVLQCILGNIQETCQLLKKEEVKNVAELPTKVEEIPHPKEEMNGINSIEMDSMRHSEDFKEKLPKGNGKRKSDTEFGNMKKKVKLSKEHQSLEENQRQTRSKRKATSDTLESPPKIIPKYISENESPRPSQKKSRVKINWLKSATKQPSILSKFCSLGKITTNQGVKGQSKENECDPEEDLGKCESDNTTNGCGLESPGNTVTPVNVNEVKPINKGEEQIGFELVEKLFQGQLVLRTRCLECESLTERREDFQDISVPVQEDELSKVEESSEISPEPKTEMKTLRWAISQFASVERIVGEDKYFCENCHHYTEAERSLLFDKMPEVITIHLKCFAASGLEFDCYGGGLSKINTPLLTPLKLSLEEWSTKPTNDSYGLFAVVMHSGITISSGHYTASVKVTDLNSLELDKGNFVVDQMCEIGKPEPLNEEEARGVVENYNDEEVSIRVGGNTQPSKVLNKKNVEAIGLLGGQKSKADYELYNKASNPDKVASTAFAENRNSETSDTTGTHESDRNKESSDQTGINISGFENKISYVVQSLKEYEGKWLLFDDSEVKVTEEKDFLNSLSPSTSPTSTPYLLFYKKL
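USP1/UAF1 complex at 1 nM was preincubated with compound for 15 min at room temperature, then Ub-Rho substrate (150nM final) was added. Fluorescence (480/540 nm) was read kinetically, 6 reads every 60 seconds.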
Of the large screens only hits and unclear results are named; the others gave an inactive call; ! = a repeat was not active. Sampled rows, rich in hits. Any-hit rate of the full collection: about 4.8%. Unless noted, calls follow the shape of the dose curve; as a rule, active = well fitted curve in the direction sought with a large enough effect; inconclusive = small, poorly fitted or top-dose-only effect, or another doubt; inactive = no such curve, though single readings can be large; an effect the other way counts as inactive or inconclusive.

C=C1c2cccc(O)c2C(=O)C2C(=O)[C@]3(O)C(=O)C(C(N)=O)C(=O)[C@@H](N(C)C)[C@@H]3[C@@H](O)[C@H]12 (stereo not given in full)	USP2a block 7.1µM, USP1 inh inconclusive
Cc1c(-c2ccc(Cl)cc2)c(=O)oc2c(CN3CCN(CCO)CC3)c(O)ccc12	none (no result: USP2a block, IL1B secr inh, ATXN viability)
CNc1nc(-c2c[nH]c3ccccc23)cs1	IL1B secr inh inconclusive
CC1C(=O)N(Cc2cn(CCC3OCCCO3)nn2)CCS(=O)(=O)N1Cc1ccc(-c2ccc(Cl)c(Cl)c2)cc1 (stereo not given)	ATXN viability 25.1µM, ATXN2 expr inh 25.1µM (no result: USP2a block)
Cc1ccc(-c2csc(NC(=O)c3ccc([N+](=O)[O-])o3)n2)cc1	IL1B secr inh -105.7, ATXN viability inconclusive
CC(=O)Oc1oc(-c2ccccc2)nc1/C=N/c1ccccn1	IL1B secr inh -101.3
Cc1sc2nc(C3CC3)nc(N3CCN(C(=O)c4ccc(F)cc4)CC3)c2c1C	IL1B secr inh -60, ATXN2 expr inh inconclusive
N#C/C(=C\c1ccc(O)c(Br)c1)C(=O)NCc1ccccc1	none
O=C(NCc1ccco1)c1ccc(COc2ccccc2Cl)cc1	IL1B secr inh -57
Oc1ccccc1C=NCCN1CCN(CCN=Cc2ccccc2O)C1c1ccccc1O (stereo not given)	USP1 inh inconclusive (no result: USP2a block)
COc1ccc2nc(C)cc(N3CCN(c4ccccc4)CC3)c2c1	IL1B secr inh -64.6
COc1cccc(NC(=O)C(=O)NCCC2CCCCN2S(=O)(=O)c2cccs2)c1 (stereo not given)	none
CCCCC1(C)OC(=O)C(=Cc2ccc(N(C)C)cc2)C(=O)O1 (stereo not given)	none
CN(C)C(=O)CCc1ccc2c3c([nH]c2c1)[C@]1(CCC2CCCC2)[C@@H](C(=O)N2CCOCC2)C[C@H](CC(=O)NCc2cccc(C(F)(F)F)c2)C(=O)N1CC3	IL1B secr inh -55.8, ATXN2 expr inh inconclusive, USP1 inh inconclusive (no result: ATXN viability)
Cc1ccc(/C=C(\C#N)C(=O)Nc2ccc(Br)cc2)o1	none (no result: USP2a block, IL1B secr inh, ATXN viability, ATXN2 expr inh)
CC(C(=O)NCCN1C(=O)S/C(=C\c2cccnc2)C1=O)N1C(=O)c2ccccc2C1=O (stereo not given)	none
CCOC(=O)c1c(NC(=O)C2=C(C)NC(=S)NC2c2ccc(F)cc2)sc(C)c1C (stereo not given)	IL1B secr inh -87, ATXN viability inconclusive
COc1ccc(Cl)cc1NC(=O)Nc1ccc(C(=O)N2CCOCC2)cc1	IL1B secr inh -63.0
Cc1nnc(NC(=O)C2CCN(S(=O)(=O)c3ccc(F)c(Cl)c3)CC2)o1	none
CCC1CO/C(=C(\C(Cl)=C(Cl)Cl)[N+](=O)[O-])N1 (stereo not given)	IL1B secr inh -61.3
O=C(CSc1ncc(-c2ccccc2)n1C1CCCC1)N1CCc2ccccc21	IL1B secr inh -61.4, ATXN viability inconclusive, ATXN2 expr inh inconclusive
O=C(Nc1ccc(N2CCOCC2)cc1)c1ccc([N+](=O)[O-])cc1	none
O=C(NCC1CC1)c1ccc(-c2cn[nH]c2)c2ccoc12	ATXN viability inconclusive (no result: USP2a block, USP1 inh)
CC(C)n1cc(CN2CCCC(C(=O)Nc3cccc(-c4cc5ccccc5[nH]4)c3)C2)cn1 (stereo not given)	IL1B secr inh -63, ATXN viability inconclusive, ATXN2 expr inh 28µM
COc1ccc(N2C(=O)c3ccccc3C2=O)cc1	none
CC12COC3(P(=O)(c4ccccc4)c4ccccc4)CC1CCC23CP(=O)(c1ccccc1)c1ccccc1 (stereo not given)	IL1B secr inh -52.3, ATXN viability inconclusive, ATXN2 expr inh inconclusive
O=C(NCc1ccccc1)c1cccc(COc2ccccc2Cl)c1	IL1B secr inh -63
COc1ccc(C(=O)CSc2cc(C)nc3nc(C)nn23)cc1OC	IL1B secr inh -97, USP1 inh inconclusive
COc1ccc(CCN2C(=S)N(C)C(=O)C2CC(=O)Nc2ccc(OC)cc2)cc1 (stereo not given)	none
CCC1C(=O)NCCN1Cc1ccc2c(c1)CN(Cc1ccc(F)c(OC)c1)CCO2 (stereo not given)	none (no result: USP2a block, IL1B secr inh, ATXN2 expr inh, USP1 inh)
COc1ccc2nc3c(cc2c1)c(NC(=O)c1cccs1)nn3CC(C)C	IL1B secr inh -51
Cn1nnnc1Sc1ncnc2scc(-c3ccccc3Cl)c12	ATXN viability inconclusive, ATXN2 expr inh 20µM (no result: IL1B secr inh, USP1 inh)
Cc1ccc(NC(=O)Cn2c(-c3nonc3N)nc3ccccc32)cc1C	none (no result: USP2a block, IL1B secr inh)
O=C(CSc1nnc(-c2ccc(F)cc2)c2ccccc12)Nc1cccc(Cl)c1	IL1B secr inh -95, ATXN viability inconclusive
Cc1coc2cc3oc(=O)c4c(c3cc12)CCC4	none (no result: IL1B secr inh, ATXN viability, ATXN2 expr inh, USP1 inh)
COCCOC(=O)C(C#N)c1nc2ccccc2nc1N1CCN(Cc2ccccc2)CC1 (stereo not given)	none
COc1ccc(C(=O)OCC(=O)c2ccc(C3CCCCC3)cc2)cc1	none
COc1ccc2cc3cc(C(=O)NCc4cccs4)oc3nc2c1	IL1B secr inh -54.1
O=C(/C=C\c1ccccc1OC(=O)c1ccccc1F)c1cc2ccccc2o1	IL1B secr inh -104
OC[C@]1(O)OC[C@@H](O)[C@H](O)[C@@H]1O	none (no result: USP2a block, IL1B secr inh, USP1 inh)
CCOC(=O)C1CCCN(C(=O)c2ccc3c(c2)N(C)C(=O)/C(=C/c2ccccc2Cl)S3)C1 (stereo not given)	IL1B secr inh -68.0
COc1ccc(-c2csc(NC(=O)CSCC(=O)Nc3cc(C)on3)n2)cc1	ATXN viability inconclusive
Cc1nc2nc(-c3ccccc3)cn2nc1C	ATXN2 expr inh 15.8µM (no result: USP2a block, ATXN viability)
CCCCCCCCN1C(=O)[C@H](CC(=O)NCCCC)C[C@@]2(C(=O)OC)CCCCC=C12	ATXN viability 28µM (no result: USP2a block, IL1B secr inh, USP1 inh)
Cc1ccc(-n2c(N)c(C(=O)Nc3ccccc3F)sc2=S)cc1C	IL1B secr inh -54.4
COc1ccc(CCNC(=O)Cc2c(C)c3cc4c(C)coc4cc3oc2=O)cc1OC	none (no result: USP2a block, IL1B secr inh, ATXN viability, ATXN2 expr inh)
COc1ccccc1/C=N/Nc1cc(C)nc(N2CCOCC2)n1	none (no result: ATXN2 expr inh)
CCOC(=O)c1c(NC(=O)C2=C(C)NC(=S)NC2c2ccc(C)cc2)sc(C)c1C (stereo not given)	IL1B secr inh -76 (no result: ATXN viability)
CC1CCCN(S(=O)(=O)c2ccc(NC(=O)CN3C(=O)NC(C)(c4ccccc4)C3=O)cc2)C1 (stereo not given)	IL1B secr inh -51.9
COCOCCn1cc(CN2CCS(=O)(=O)N(Cc3ccc(-c4ccc(C)cc4)cc3)C(C)C2=O)nn1 (stereo not given)	ATXN viability inconclusive (no result: USP2a block)
CCOc1ccc(S(=O)(=O)N(C(=O)c2ccco2)c2cc3sc(=O)oc3c3ccccc23)cc1	IL1B secr inh -95, ATXN viability inconclusive, ATXN2 expr inh inconclusive
C=Cc1ccc(Cn2c(C)c(C(=O)NCc3ccccc3C(F)(F)F)sc2=O)cc1	IL1B secr inh inconclusive (no result: USP2a block, USP1 inh)
Cc1cnc(-n2ncc(C(=O)NCCc3cccnc3)c2C)nc1-c1cccs1	none (no result: USP2a block, IL1B secr inh, ATXN2 expr inh, USP1 inh)
CCCCCCSc1ccc(-c2nc3ccc(C)cn3c2NCc2ccccc2)cc1	IL1B secr inh -110!, ATXN viability inconclusive
COc1cc(OC)c(-c2c3cc(O)c(=O)cc-3oc3cc(O)c(O)cc23)cc1OC	USP2a block inconclusive, ATXN viability 13µM, USP1 inh 25µM
CCc1cc2cc(OC)c(OC)cc2c(Cc2ccccc2)n1	none (no result: USP2a block, IL1B secr inh, USP1 inh)
